Screens: PubChem, National Center for Advancing Translational Sciences (NCATS)
The sample as a whole holds a higher share of hits than the screen did.
Lassa entry inh = Lassa virus entry inhibition. 1.2% of 300,000 active. Lassa virus pseudotype entry inhibition, cell reporter. Potency, µM (doses to about 37.9 µM), for inactives: at the top dose activity change, negative = inhibition, hits mostly inhibitors; calls by dose curve; tested in HEK293 cells; note: potency is the fitted concentration of half-maximal effect; % is set by controls: 0 for no effect and ±100 for the full control effect; nearly all actives have a fitted effect of over 50% in size
Marburg entry inh = Marburg virus entry inhibition; 1.8% of 300,000 active; Marburg virus pseudotyped entry inhibition, cell reporter; AID 540276; Potency, µM (doses to about 37.8 µM), without a hit: at the highest dose activity change, negative = inhibition, usual class: inhibitors; calls by dose curve; tested in HEK293 cells; note: potency is the fitted concentration of half-maximal effect; % is set by controls: 0 for no effect and ±100 for the full control effect
AMA1 RON2 block = disrupts binding of P. falciparum AMA1 to RON2; AlphaScreen AMA1-biotinylated RON2 peptide binding; Potency, µM (doses to about 58.2 µM), inactives show at the top dose activity change, negative = inhibition, hits mostly inhibitors; 0.2% of 360,000 active; AID 720542; active = well fitted inhibition curve with a large enough effect; inconclusive = small, poorly fitted or top-dose-only effect; inactive = no such curve, though single readings can be large or run the other way;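 note: potency is the fitted concentration of half-maximal effect; 0% = vehicle wells and -100% = peptide control; nearly all actives have a fitted effect of over 45% in size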
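AMA1 (3D7) with his tag at 25 nM final met compounds first, then biotinylated RON2 peptide at 25 nM; detection used donor plus acceptor beads, 10 µg/mL apiece, read by AlphaScreen after 30 min at room temperature.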
CHX counter = counter-screen for Shiga toxin inhibitors: cycloheximide protein synthesis inhibition | max response, % | AID 2314 | 12% of 300,000 active | cell reporter, cycloheximide protein synthesis inhibition counterscreen; in the data active = max response mostly above about 13%, no sharp cut-off; inactive = mostly below about 14%; note: read at 38.3 µM for the half of the compounds with a filed dose; 0% is about no effect
Shiga inhibitor = inhibitors of Shiga toxin in Vero cells | Vero cells, Shiga toxin protein synthesis inhibition reporter | inhibition, % at 38.7 µM | 9.2% of 290,000 active; in the data active = inhibition mostly above about 28%, no sharp cut-off; inactive = mostly below about 43%; note: 0% is about no effect
* = called active by the depositor; ? = inconclusive; · = not tested or not shown; + = active, no number; [ ] = remark or other dose.

SMILES	Lassa entry inh	Marburg entry inh	AMA1 RON2 block	CHX counter	Shiga inhibitor
O=C(O)c1ccc(N/N=C/c2cccc(F)c2)cc1	?	10.3µM*	-9.4%	81.0*	69.4*
NC(=O)Cc1ccc(C(=O)c2ccc(Cl)cc2)s1	?	?	2.2%	46.5	57.1*
CC(=O)Oc1ccc(C2OC(=O)c3ccccc3N2C(C)=O)cc1 (stereo not given)	-2.7%	0.4%	-2.5%	-0.8	-12.3
O=C(O)c1ccc(/C=N\Nc2ccccn2)cc1	0.5%	-22.1%	11.2%	·	·
O=C(NCCCN1CCCC1=O)c1ccc(OCc2ccccc2)cc1	8.7%	?	-4.8%	28.0*	44.7
CCOc1cc(CNCCCN2CCOCC2)ccc1OCC(=O)Nc1cccc2ccccc12	14.6µM*	?	-3.9%	2.5	-11.7
CCOc1ccc(CCNC(=O)c2nn(C)c3c2CSc2ccc(C)cc2-3)cc1OCC	-3.6%[46.1 µM]	·	·	·	·
CCCCC(=O)N(C)c1c(CC)nc2c(OCC(=O)c3ccc(Cl)cc3Cl)cccn12	·	·	13.9%	·	·
Cc1ccc(-c2nn(-c3ccccc3)cc2/C=C/C(=O)O)o1	5.6%	0.3%	-4.0%	13.9*	32.7
COc1cc(/C=C(\C#N)c2ccccn2)ccc1OCc1ccccc1	12.7%	2.5%	7.8%	31.5*	77.0*
O=C(NC1CCCC1)c1ccccc1-c1nc2ccccc2[nH]1	-12.2%	-14.8%	6.2%	-4.3	-7.4
Cc1ccc2nc(C)cc(N/N=C/c3ccccc3O)c2c1	·	·	99.6%	22.1*	26.9*
Cc1cc(OCc2cc(C(=O)N3CCN(CC4CC4)CC3)no2)cc(C)c1Cl	·	·	-11.9%	14.3	25.1
O=C(O)CCC(=O)NNC(=O)CCCOc1ccc(Cl)cc1Cl	-5.5%	-5.4%	10.6%	1.9	2.4
N/C(=N\OC(=O)CC1CCCCC1)c1cccnc1	?	1.9%	-2.5%	26.5*	14.2
COc1ccc2oc(-c3ccc(C)c(NC(=O)CSc4ccc(Cl)cc4)c3)nc2c1	-18.9%[46.1 µM]	-27.4%[46.1 µM]	0.8%	24.8*	64.9*
COc1ccc2c(C)cc(N3CCOCC3)nc2c1	?	27.2%	5.7%	25.6*	52.3*
COc1ccc(N2C(=O)/C(=C\c3ccco3)N=C2SCC(=O)NC(C)(C)C)cc1Cl	-4.1%	-27.8%	-24.8%	13.4*	25.4
O=C(OCC(=O)c1cccc2ccccc12)c1ccc(CO)cc1	?	15.8%	-0.5%	41.7*	77.5*
COC(=O)c1ccc2c(=O)n(CCCCCC(=O)NCCc3ccccc3)c(=O)[nH]c2c1	14.1%[46.1 µM]	·	·	·	·
CNC(=O)[C@@]1(Cc2ccccc2)C=C[C@@H](C)N1C(=O)OC	·	·	-0.4%	·	·
O=[N+]([O-])c1ccc(/C([O-])=C(/C(=S)Nc2ccccc2F)[n+]2ccccc2)cc1	2.5%	-0.2%[46.1 µM]	8.4%	4.4	15.7
CCc1ccc(NC(=O)c2ccc(OC)c([N+](=O)[O-])c2)cc1	-8.9%	?	9.9%	36.6*	90.3*
Cc1cc(C)cc(C(=O)NC(=S)Nc2ccc3c(c2)OCCO3)c1	-25.6%	?	0.5%	31.5*	73.7*
Cc1ccc(/C=C/C(=O)Nc2nnc(C)s2)o1	19.2%	25.3%	23.2%	8.4	61.2*
SMILES	Lassa entry inh	Marburg entry inh	AMA1 RON2 block	CHX counter	Shiga inhibitor
CC(C)(C)c1ccc(C(=O)/C(C#N)=C/c2cccs2)cc1	1.2%[46.1 µM]	7.6%[46.1 µM]	-18.1%	33.4*	73.2*
Cc1ccc(NC(=O)NC(=O)N(C(C)C)S(C)(=O)=O)nc1	-1.8%	6.3%	-0.8%	13.6*	-34.2
COc1ccccc1-c1nc(S(=O)(=O)c2ccccc2)c(N2CCC(C)CC2)o1	-27.2%[46.1 µM]	?	·	·	·
Cc1ccc(C(C)C)c(OCCCN(C)Cc2ccccc2)c1	?	8.2µM*	-20.6%	-2.6	10.5
CC(C)CSC1=NSC2=NC(=O)/C(=C\c3cccs3)C(=N)N12	?	?	4.5%	67.5*	101.7*
COc1ccc2c(c1)CC/C(=C\c1ccc(OC)c(Cn3cccn3)c1)C2=O	-11.6%	?	-20.8%	25.9	23.3
O=C(CSc1nccc(=O)[nH]1)c1c[nH]c2ccccc12	·	·	-3.1%	-1.4	8.6
COC(=O)N1[C@H](Cc2ccccc2)C=C[C@]1(C)C(=O)NCc1ccccn1	?	26.8%	52.1%	-0.1	-5.1
CC1=C/C(=N\NC(=O)c2ccccc2)CC1	?	11.4%	120.1%	43.0*	+
CCOC(=O)c1ccc(NC(=O)CCc2c(C)nc3c(c(C)nn3C)c2C)cc1	-0.4%[46.1 µM]	-14.9%[46.1 µM]	·	·	·
CN1CC[C@@]2(C)c3cc(O)ccc3N(C)C12 (stereo not given in full)	8.2µM*	7.94µM*	·	·	·
Cc1cc(N=Nc2c(O)c3ccccc3[nH]c2=O)ccc1N=Nc1ccc(C(=O)N(C)C)cc1	·	·	-5.1%	28.1	29.0
CC(NC(=O)c1cc(S(=O)(=O)N2CCCC2)ccc1Cl)c1ccccn1 (stereo not given)	·	·	-2.7%	·	·
Cn1nc(-c2ccccc2)cc1NC(=O)c1ccc(Cl)cc1	·	·	-0.8%	·	·
CC(C)CCN1C(=O)c2ccccc2C1c1nnnn1-c1ccc2c(c1)OCCO2 (stereo not given)	·	·	1.7%	·	·
COc1cc(C2NC(=S)NC(C)=C2C(=O)Nc2ccc(C)cc2)ccc1O (stereo not given)	8.5%[46.1 µM]	?	-1.5%	44.8*	70.7*
CN(c1ccccc1)c1nc(N)c([N+](=O)[O-])c(Nc2cccc(F)c2)n1	·	·	-13.4%	-1.0	2.8
Cc1ccc(Nc2nc(CSc3nnc(-c4ccncc4)n3C)cs2)cc1	?	?	3.2%	24.7*	53.8*
CCC(=O)c1ccc(OC(=O)N2CCOCC2)cc1	·	·	-2.6%	22.5*	33.1*
CCc1ccc(-c2nc(CS(=O)CC(=O)NCc3cccnc3)c(C)o2)cc1 (stereo not given)	11.3%	27.1%	-0.7%	17.6*	16.5
COc1ccc2[nH]cc(C(=O)CNc3nc(C)cs3)c2c1	?	6.6%	-0.9%	36.1*	141.0*
Cc1ccc(S(=O)(=O)Nc2cccc(-c3ccc(N4CCCCCC4)nn3)c2)cc1C	·	·	6.1%	39.3*	114.8*
CSc1ncnc2c1ncn2CCCNCc1ccc(C)o1	·	·	3.8%	·	·
CC(C)(C)c1ccc(OCCOCCn2cnc3ccccc3c2=O)cc1	6.1%	-2.3%	-1.5%	35.5*	55.3
c1csc(C2Nc3ccccc3-c3nc4ccccc4n32)c1 (stereo not given)	-18.5%	?	12.5%	51.8*	123.6*
SMILES	Lassa entry inh	Marburg entry inh	AMA1 RON2 block	CHX counter	Shiga inhibitor
CCc1c(C)sc(NC(=O)c2cccs2)c1C(=O)OC(C)C	?	9.2µM*	17.5%	-0.8	-5.9
COC(COC(N)=O)C1=C(N2CC2)C(=O)C(C)=C(N2CC2)C1=O (stereo not given)	1.26µM*	?	-3.1%	·	·
CCCCNC(=S)N/N=C/c1sccc1C	?	?	34.4%	8.5	35.8
COc1ccc(C(=O)NCC(=O)OCc2cc(=O)n3nc(C4CCCCC4)sc3n2)cc1	4.4%[46.1 µM]	·	·	·	·
CCCN1C(=O)/C(=C2\SC(N3CCCCC3)=NC2=O)c2ccccc21	?	?	?	46.1*	68.1*
O=C(NC1CC2CCC(C1)N2Cc1ccccc1)c1cccc(F)c1 (stereo not given)	·	·	15.2%	-1.3	-3.1
NC(=O)N/N=C/c1ccc2cccc(OCc3ccccc3)c2n1	-25.1%	-7.6%[46.1 µM]	17.3%	1.5	19.7
